KB-3-1 tox = KB-3-1 parental cell cytotoxicity; KB-3-1 viability, CellTiter-Glo ATP luminescence, 72 h; Potency, µM (titrated, usually from 46.1 µM), hits mostly cytotoxic; hit rate 1.4% among 400,000; also: nearly all actives have a fitted effect of over 60% in size
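Multi-concentration cytotoxicity screen in KB-3-1 cells grown in DMEM lacking phenol red with 10% FBS. After 72 h at 37 °C with compound, ATP-dependent luminescence was recorded.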
MCF10A rerep = induces DNA re-replication in MCF 10a normal breast cells; Potency, µM (highest dose often 46.1 µM), usual class: activators; MCF 10A DNA re-replication, Hoechst nuclear intensity, 48 h; hit rate 2.9% among 350,000; AID 624296; also: nearly all actives have a fitted effect of over 50% in size
PINK1 modulator = modulators of PINK1 expression | PINK1 immunofluorescence, high-content cytometry, 24 h | Potency, µM (titrated, usually from 76.6 µM), most hits filed as activators | hit rate 0.2% among 410,000; active = well fitted activation curve with a large enough effect; inconclusive = small, poorly fitted or top-dose-only effect; cell line not stated here; also: nearly all actives have a fitted effect of over 65% in size
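Fluorescence from anti-PINK1 antibody, together with nuclear and cell stains, was scanned on a laser-scanning cytometer. Before staining, stable-line cells were incubated 24 hours with compounds at 5 concentrations; primary antibody 12 h at 10 degrees C.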
PTAP TSG101 blk = blocks PTAP/TSG101 interaction to inhibit HIV-1 budding | Potency, µM (doses to about 115 µM), actives largely listed as inhibitors | 340,000 tested, under 10 active | Q99816 | AID 493005 | Fluorescence polarization, FITC-PTAP peptide / Tsg101 binding; active = well fitted inhibition curve with a large enough effect in the main read-out, with a control signal flat, not every such curve was filed as active; inconclusive = small, poorly fitted or top-dose-only effect, or effect the other way, or a change in a side signal; inactive = no such curve, though single readings can be large or run the other way
Target sequence (Q99816 whole entry, looked up): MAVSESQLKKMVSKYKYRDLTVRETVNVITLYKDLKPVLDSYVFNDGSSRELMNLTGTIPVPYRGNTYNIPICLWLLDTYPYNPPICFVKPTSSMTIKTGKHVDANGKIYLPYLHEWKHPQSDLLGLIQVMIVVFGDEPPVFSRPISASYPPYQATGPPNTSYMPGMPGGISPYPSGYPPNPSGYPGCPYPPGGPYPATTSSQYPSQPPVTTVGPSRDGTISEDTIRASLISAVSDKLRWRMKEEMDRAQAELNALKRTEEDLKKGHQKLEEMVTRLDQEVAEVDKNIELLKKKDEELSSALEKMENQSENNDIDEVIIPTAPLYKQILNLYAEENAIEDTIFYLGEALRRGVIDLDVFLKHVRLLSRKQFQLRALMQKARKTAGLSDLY
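Steps: Tsg101 binding domain dispensed (10 uM final), compounds pinned in DMSO, FITC-labeled PTAP-motif peptide added (50 nM final); after 20 min binding at room temperature, polarization measured.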
SW480 rereplic = inducers of DNA re-replication in SW480 colon cancer cells. SW480 DNA re-replication, Hoechst DNA content imaging, 48 h. Potency, µM (series often up to 46.1 µM), usual class: activators. hit rate 1.8% among 340,000; also: nearly all actives have a fitted effect of over 55% in size
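Treated cells incubate 48 hr (37 C, 5% CO2), are stained 40 min with Hoechst, and nuclear fluorescence is enumerated; a rise in nuclei with high DNA signal marks re-replication.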
KB-V1 cytotox = KB-V1 MDR subline cytotoxicity; AID 1347076; Potency, µM (doses to about 46.1 µM), hits mostly cytotoxic; KB-V1 MDR cells viability, CellTiter-Glo, 72 h; hit rate 3.4% among 400,000; also: nearly all actives have a fitted effect of over 60% in size
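Cytotoxicity toward P-gp-expressing KB-V1 cells was determined as loss of CellTiter-Glo luminescence after 72 h at 37 degrees C. Compounds were tested in quantitative HTS format across a concentration range, with curves fitted to normalized data.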
Each line names hits and unclear results; the compound was inactive in the other large screens. The list is not random: actives were taken first. Their share in the collection is about 6.8%. Unless noted, calls follow the shape of the dose curve; as a rule, active = well fitted curve in the direction sought with a large enough effect; inconclusive = small, poorly fitted or top-dose-only effect, or another doubt; inactive = no such curve, though single readings can be large; an effect the other way counts as inactive or inconclusive.

CC(C)(C)N(Cc1ccccc1)C(=O)COC(=O)c1ccccc1SCC(=O)N1CCCC1	KB-V1 cytotox 20.6µM
CCCCCCc1cc2cc(/C(N)=N/NC(=O)c3ccncc3)c(=O)oc2cc1O	MCF10A rerep 1.3µM, PINK1 modulator inconclusive, PTAP TSG101 blk inconclusive, SW480 rereplic 1.64µM
Cc1ccc(-c2cc(C(=O)Nc3nccs3)c3ccccc3n2)o1	MCF10A rerep inconclusive, SW480 rereplic inconclusive, KB-V1 cytotox 7.3µM
CN(c1cccc(NC(=O)c2ccc(Cl)c(S(=O)(=O)Nc3ccccc3)c2)c1)S(C)(=O)=O	none
CCN(CC)S(=O)(=O)c1ccc(N2CCOCC2)c(NC(=O)c2cnccn2)c1	KB-V1 cytotox inconclusive
Cc1cc2nc(-c3ccc(SCC(=O)Nc4ccc(S(=O)(=O)N5CCCC5)cc4)nc3)[nH]c2cc1C	MCF10A rerep 20.6µM, SW480 rereplic inconclusive
COc1ccc2cc(S(=O)(=O)c3ccccc3)c(=O)oc2c1	MCF10A rerep inconclusive, SW480 rereplic inconclusive, KB-V1 cytotox inconclusive
COc1ccc2cc(CN(CC3CCCO3)C(=S)Nc3ccccc3)c(=O)[nH]c2c1 (stereo not drawn)	KB-3-1 tox 5.8µM, MCF10A rerep 13µM, SW480 rereplic 16µM, KB-V1 cytotox 21µM
COc1ccc(NS(=O)(=O)c2cc(OC)ccc2NC(=O)c2cc(C)oc2C)cc1	KB-3-1 tox inconclusive, MCF10A rerep 13µM, SW480 rereplic 13µM, KB-V1 cytotox inconclusive
Cc1ccc(C(=O)Nc2cccc(-c3nc(CNC(=O)[C@@H]4C[C@@H](C)NC(=S)N4)c(C)o3)c2)s1	none (no result: KB-3-1 tox, MCF10A rerep, PTAP TSG101 blk, SW480 rereplic, KB-V1 cytotox)
O=C(Cc1ccccc1)Nc1cccc(N2C(=O)C=CC2=O)c1	MCF10A rerep 12µM, SW480 rereplic 9.2µM
O=C(NCC(c1cccs1)N1CCOCC1)c1ccc(Cl)cc1 (stereo not drawn)	KB-3-1 tox inconclusive, MCF10A rerep inconclusive, SW480 rereplic inconclusive, KB-V1 cytotox inconclusive
COc1ccc(-c2noc(Cn3cc(S(=O)(=O)N4CCCC4)ccc3=O)n2)cc1	KB-V1 cytotox 5.8µM
Cc1ccc(-c2n[nH]c(=S)n2C)cc1Cl	KB-3-1 tox 4.11µM, KB-V1 cytotox 2.91µM
Cc1ccc(NS(=O)(=O)c2cc(C(=O)Nc3cccc([N+](=O)[O-])c3)ccc2C)cc1	MCF10A rerep inconclusive, PINK1 modulator inconclusive, KB-V1 cytotox 15µM
Cc1ccc2c(c1)nnn2C1CCN(S(=O)(=O)c2ccc(C(=O)NC3CCCC3)cc2)CC1	KB-V1 cytotox inconclusive
Cn1c(C(=O)OC(C(=O)NC2CCCCC2)c2cccnc2)cc2sccc21 (stereo not drawn)	none
COc1ccc(C(=O)N2CCN(S(=O)(=O)c3ccc(F)cc3)CC2)cc1OC	KB-V1 cytotox inconclusive
CCOc1cc(S(=O)(=O)N(Cc2ccccc2)Cc2ccccc2)c(OCC)cc1-n1cnnn1	KB-V1 cytotox 3.66µM (no result: PTAP TSG101 blk)
Cc1cc(=O)c2cc(C(=O)Nc3ccc(C)c(C)c3)ccc2[nH]1	KB-V1 cytotox inconclusive (no result: MCF10A rerep, PTAP TSG101 blk, SW480 rereplic)
CCOc1cc(C(=O)N/N=C/C(Br)=C/c2ccccc2)cc(OCC)c1OCC	KB-3-1 tox inconclusive, MCF10A rerep 1.3µM, SW480 rereplic inconclusive, KB-V1 cytotox inconclusive
O=S(=O)(c1ccccc1C(F)(F)F)N1CCC(n2cnc3ccccc32)CC1	KB-V1 cytotox 9.2µM
COc1ccc(/C=N/NC(=O)c2[nH]c3ccc(C)cc3c2-c2ccccc2)c(C(=O)O)c1OC	MCF10A rerep 5.8µM, SW480 rereplic inconclusive
CCCCn1nnnc1C1(C)CCC(=O)N1CCCn1ccnc1 (stereo not drawn)	KB-3-1 tox 13µM (no result: MCF10A rerep, PTAP TSG101 blk, SW480 rereplic)
CCc1ccc(NS(=O)(=O)c2cc(-c3cnc(C4CC4)o3)ccc2C)cc1	KB-V1 cytotox inconclusive (no result: MCF10A rerep, PTAP TSG101 blk, SW480 rereplic)
Cc1ccc2c(c1)c1nc3ccccc3nc1n2C	PINK1 modulator inconclusive, PTAP TSG101 blk inconclusive
O=C(NCC(c1cccs1)N1CCOCC1)c1ccc(Cl)nc1 (stereo not drawn)	KB-3-1 tox inconclusive, MCF10A rerep 18.4µM, SW480 rereplic inconclusive, KB-V1 cytotox inconclusive
Cc1ccc(OCCCn2c(-c3ccc(Cl)cc3)nc3ccccc3c2=O)cc1C	KB-V1 cytotox inconclusive (no result: MCF10A rerep, PTAP TSG101 blk, SW480 rereplic)
CCCc1cc(C(=O)N2CCN(S(=O)(=O)c3ccc(OC)c(OC)c3)CC2)cs1	MCF10A rerep inconclusive, KB-V1 cytotox 5.2µM (no result: PTAP TSG101 blk)
Cc1ccc(NC(=O)c2sc3nc(N4CCOCC4)c4c(c3c2N)CCCC4)cc1	none (no result: MCF10A rerep, PTAP TSG101 blk, SW480 rereplic)
Cc1cc2cc3c(C)cc(=O)oc3c(C)c2o1	none
Cc1ccc(CCC(=O)Nc2ccc(Br)cc2)o1	MCF10A rerep inconclusive, SW480 rereplic 15µM
Cc1ccc(CNc2nc(CN3CCNC(=O)C3)nc3ccccc23)o1	none (no result: KB-3-1 tox, MCF10A rerep, PTAP TSG101 blk, SW480 rereplic, KB-V1 cytotox)
O=C(NCCc1nc2ccccc2n1CCOc1ccc2ccccc2c1)C1CCCCC1	none (no result: MCF10A rerep, PTAP TSG101 blk, SW480 rereplic)
COc1ccc(-n2c(/C=C(\C)O)nc(=O)c3c(C)cc(C)nc32)cc1	KB-V1 cytotox 7.31µM (no result: PTAP TSG101 blk)
CCN(CC)c1ccc(-c2nc(-c3ccccc3C)no2)cc1[N+](=O)[O-]	none (no result: MCF10A rerep, PTAP TSG101 blk, SW480 rereplic)
Cc1c(NC(=O)c2ccc(COc3ccc4ccccc4c3)o2)c(=O)n(-c2ccccc2)n1C	KB-3-1 tox 21µM, KB-V1 cytotox 7.3µM
Cc1nc(N2CCN(c3ccccc3O)CC2)c2c(-c3ccccc3)csc2n1	KB-3-1 tox inconclusive, MCF10A rerep 13µM, SW480 rereplic inconclusive
COc1ccc(Cc2noc(CN3CCC(c4ccncc4)CC3)n2)cc1OC	KB-3-1 tox inconclusive, KB-V1 cytotox 18.4µM
CN1CCCC(CNC(=O)c2cnn(-c3ncc4c(n3)-c3ccccc3CC4)c2C2CC2)C1 (stereo not drawn)	none (no result: KB-3-1 tox, MCF10A rerep, PTAP TSG101 blk, SW480 rereplic, KB-V1 cytotox)
C=C(C)CNC(=S)NNC(=O)c1ccc(Br)cc1	KB-V1 cytotox inconclusive
CSc1ccc(CCNc2ncnc3onc(C)c23)cc1	KB-3-1 tox inconclusive (no result: MCF10A rerep, PTAP TSG101 blk, SW480 rereplic)
Cc1cc(=O)oc2cc(OCC3CC(c4ccc(Br)cc4)=NO3)ccc12 (stereo not drawn)	KB-3-1 tox inconclusive, MCF10A rerep 9.2µM, SW480 rereplic inconclusive, KB-V1 cytotox 20.6µM
O=C(COc1ccccc1Cl)NCC(c1cccs1)N1CCOCC1 (stereo not drawn)	none
CCOC(=O)[C@]12Cc3c(cc(OC)c(OC)c3OC)[C@H]1N(Cc1ccccc1)C(=O)c1cc(F)c(F)cc12	KB-3-1 tox inconclusive, KB-V1 cytotox inconclusive (no result: MCF10A rerep, PTAP TSG101 blk, SW480 rereplic)
COc1ccccc1NC(=O)c1cc2c(C)nn(-c3ccccc3)c2s1	none (no result: MCF10A rerep, PTAP TSG101 blk, SW480 rereplic)
COc1cccc(-c2cc(C(F)(F)F)nc(-n3cc(Cl)cn3)n2)c1	SW480 rereplic inconclusive
CCN1C=C(C(=O)OC)C(c2cccc(OC)c2OC)C(C(=O)OC)=C1	MCF10A rerep inconclusive, SW480 rereplic 16µM, KB-V1 cytotox inconclusive
COc1ccccc1N=C1SC(C(=O)Nc2cccc(Cl)c2Cl)C(N)=C1C(N)=O (stereo not drawn)	KB-3-1 tox inconclusive, MCF10A rerep 11.6µM, SW480 rereplic 23.1µM, KB-V1 cytotox 3.66µM
CCOc1ccc(NC(=O)c2cccc3c(=O)c4c([nH]c23)CCCC4)cc1	none (no result: MCF10A rerep, PTAP TSG101 blk, SW480 rereplic)

Screening data (PubChem BioAssay)
